# Source: PubChem BioAssay AID1347076 (National Center for Advancing Translational Sciences (NCATS), 2019)
# Among all 400,000 compounds or so, about 13,000 (3.2%) were called active. Roughly 18% stayed inconclusive and do not appear here. The call rests on the fitted dose curve; in most records, active means well fitted cell-killing curve with a large enough effect; inconclusive means small, poorly fitted or top-dose-only effect, or effect the other way; inactive means flat fitted curve, though single readings scatter. The list comes from a sample in which actives are over-represented; it also holds similar structures and randomly drawn compounds.
# Test: qHTS assay for MDR1-selective chemotherapeutics: Primary screen using the drug-selected MDR subline cells KB-V1; further: nearly all actives have a fitted effect of over 60% in size
# Details: KB-V1 MDR cells viability, CellTiter-Glo, 72 h; series mostly up to 46.1 µM; activity change, negative = cytotoxicity: at the top concentration
# How it was run: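 Luminescent ATP read-out (CellTiter-Glo, 10 min) measures survival of drug-selected KB-V1 MDR cells after 72 h, 37 degrees C compound exposure. Medium: phenol-red-free DMEM, 10% FBS. Values from fitted concentration-response curves.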
# On the % scale 0 is the no-effect control and ±100 the full control effect; potency means the concentration at half of the fitted maximal effect.
SMILES,Potency,"activity change, negative = cytotoxicity"
COc1cc(OC)cc(C(=O)N[C@H](C(=O)NNC(=O)c2ccc(Br)cc2)C(C)C)c1,,-1.18% (inactive)
Cc1cc2cc3c(N)[nH]nc3nc2cc1C,7.31 µM (active),
COc1cccc(NC(=O)C2(C)CCN2C(=O)CCC2CCCC2)c1 (configuration not stated),,-2.07% (inactive)
COc1ccc2c(c1)CCc1c(C(=O)N3CCCC3)noc1-2,,-12.9% (inactive)
O=C1O/C(=C\c2ccc(O)cc2)C(O)=C1c1ccc(O)cc1,,-8.38% (inactive)
COc1cc(/C=N/NC(=O)c2ccc(N3CCCC3=O)cc2)ccc1O,,-11.4% (inactive)
Cc1cccc(-n2c(SCC(N)=O)nc3c(c2=O)C2(CCCCC2)Cc2ccccc2-3)c1,18.4 µM (active),
CNC(=S)N1N=C(c2ccccc2)CC1c1ccc(Br)cc1 (configuration not stated),11.6 µM (active),
COc1ccccc1CNc1nccn(-c2ccc(F)cc2)c1=O,,5.14% (inactive)
COCC(C)n1c(SCc2ccc(C(=O)OC)o2)nc2ccccc2c1=O (configuration not stated),,-7.31% (inactive)
c1ccc(CNCc2ccc(CNCc3ccccc3)cc2)cc1,,-14.3% (inactive)
O=C(c1cc(Cl)cc(Cl)c1)N1CCC(=O)N(C(COCc2ccccc2)Cc2ccccc2)CC1 (configuration not stated),,0% (inactive)
O=C(Nc1ccc2c(c1)[C@@H]1C[C@@H](CC(=O)N3CCCCC3)O[C@@H](CO)[C@@H]1O2)NC1CCCCC1,,3.39% (inactive)
COc1cc(CNCCSc2nnnn2C)ccc1OCc1ccc(Cl)cc1Cl,,0% (inactive)
O=C(NCc1cccc(C(F)(F)F)c1)c1ccc2sc(COCCO)nc2c1,,2.2% (inactive)
CCCN(CCC)CCNC(=O)c1cc2c(C)nc3ccccc3c2o1,14.1 µM (active),
COc1ccc(-c2ccc(C(=O)NC(C)C)c3occc23)c(C)c1,,-4% (inactive)
NC(=O)Cn1cc(/C=N\NS(=O)(=O)c2ccccc2)c2ccccc21,,0% (inactive)
OC[C@@H]1CN(Cc2cccs2)C[C@H](n2cnc3c(NC4CCCC4)ncnc32)O1,,2.36% (inactive)
O=C(NCC(c1cccs1)N1CCOCC1)c1cc(-c2ccccn2)nc2ccccc12 (configuration not stated),,-21.1% (inactive)
O=c1[nH]c(CCl)nc2cc(-c3ccc(Cl)cc3)sc12,16.4 µM (active),
C[C@@H]1Cn2cnc(C(=O)Nc3ccc(CNC(=O)OC(C)(C)C)cc3)c2C(=O)N1,,-13.1% (inactive)
COc1ccc(S(=O)(=O)N2CCC(C(=O)NCCC(=O)Nc3ccccc3OC)CC2)cc1,,6.15% (inactive)
O=C(NC1CCCC1)C1CCN(C(=O)Nc2cccc(Cl)c2)CC1,,2.05% (inactive)
CCOC(=O)c1csc(NC(=O)c2ccc(S(=O)(=O)N3CCCC3)cc2)n1,,14.3% (inactive)

SMILES,Potency,"activity change, negative = cytotoxicity"
Cc1cccc(-n2c(=O)c3c(C)c(C)sc3n(CC(N)=O)c2=O)c1,,7.39% (inactive)
COc1cc(OC)c(C(=O)Nc2ccc(N(C)C)cc2)cc1OC,,-28.8% (inactive)
CCCCCCCNc1ccc(/C=C/c2ccnc3ccccc23)cc1,,-14.4% (inactive)
Cc1cc(Br)cn2c(Cc3ccsc3)c(-c3ccc(C#N)cc3)nc12,,2.33% (inactive)
CCCCCCCCN1C(=O)[C@H](CC(=O)NCc2cccc3ccccc23)C[C@@]2(C(=O)OC)CCCCC=C12,,-23.6% (inactive)
O=C(c1ccc(N2CCOCC2)c([N+](=O)[O-])c1)N1CCN(c2ccccc2F)CC1,,-21.3% (inactive)
CC1Cc2ccccc2N1C(=O)Cn1cnc2ccccc2c1=O (configuration not stated),,-2.59% (inactive)
O=C(Nc1cccc2ccccc12)c1[nH]c(-c2ccccc2)c2c1C(=O)N(C1CC1)C2=O,,0.496% (inactive)
Cc1[nH]c2ccccc2c1C(=O)C(=O)N(C)c1ccccc1,,10.4% (inactive)
Cc1nc(Cl)cc(N/N=C/c2ccccc2)n1,,-7.94% (inactive)
CC1(C(=O)NS(=O)(=O)c2cccc(OC(F)F)c2)CCN1C(=O)COc1ccc(Cl)cc1 (configuration not stated),,3.1% (inactive)
Cc1[nH]c2ccc(C(=O)N3CCN(C)CC3)cc2c1C,,0.208% (inactive)
COC(=O)c1c(NC(=O)c2ccc(Cl)c(Cl)c2)sc2c1CCCC2,,17.4% (inactive)
Nc1nnc(SCC(=O)Nc2ccc3nc(SCC(=O)Nc4ccccc4)sc3c2)s1,23.1 µM (active),
COc1ccc(NC(C)=O)cc1NC(=O)CN1CCN(c2ccc(F)cc2)CC1,,0% (inactive)
COc1ccc(S(=O)(=O)N2CCC(C(=O)NCCC(=O)NCCc3cccc(F)c3)CC2)cc1,,15.5% (inactive)
O=C(CN1CCN(c2ccccn2)CC1)N1CCc2ccccc21,,19.5% (inactive)
O=C(COc1ccc2oc3c(c2c1)CCCC3)Nc1ccccn1,,-4.62% (inactive)
CCn1c(=N)n(CC(=O)c2cccc(OC)c2)c2ccccc21,8.2 µM (active),
C[C@H]1CN([C@@H](C)CO)C(=O)c2cc(-c3ccccc3F)cnc2O[C@H]1CN(C)C(=O)C1CCOCC1,,2.17% (inactive)
Cc1ccc(OCCSc2nc(-c3cccs3)nc3cc(=O)[nH]n23)cc1Cl,,-5.26% (inactive)
CCC(=O)Nc1c(S(=O)(=O)c2ccccc2)c2nc3ccccc3nc2n1Cc1ccccc1,4.11 µM (active),
O=[N+]([O-])c1ccccc1OCCCCN1CCCCC1,,-24.1% (inactive)
Oc1c(Br)cccc1/C=N/Nc1c(F)c(F)c(F)c(F)c1F,25.9 µM (active),
CC(=O)Nc1ccc(C=Cc2ccc([N+](=O)[O-])cc2)cc1,,8.12% (inactive)

SMILES,Potency,"activity change, negative = cytotoxicity"
Cc1cc(NC(=O)c2cc(-c3cccs3)on2)nn1Cc1ccc(Cl)cc1,9.2 µM (active),
Cc1cccc(C(=O)Nc2ccc(-c3nc4ccccc4s3)c(C)c2)c1,,17.3% (inactive)
CC1CC(C)CN(c2oc(-c3ccc(OCc4ccc(Cl)cc4)cc3)nc2C#N)C1 (configuration not stated),,0% (inactive)
Cc1cc2c(cc1C)NC(c1ccccn1)C1=C(CC(C)(C)CC1=O)N2 (configuration not stated),,-1.56% (inactive)
COc1cc(OC)cc(C(=O)NCCc2csc3nc(-c4ccccc4F)nn23)c1,,-5.31% (inactive)
COc1ccc([N+](=O)[O-])cc1NC(=O)CCc1ccccc1,,-17.9% (inactive)
CC(C)Oc1cc(F)ccc1-c1cc(C(=O)Nc2ccc(F)cc2)[nH]n1,,-24.1% (inactive)
OC(CBr)CN1CCCCC1 (configuration not stated),,6.25% (inactive)
O=C(NCc1ccc(F)cc1)c1cc(C2CCCCN2C(=O)c2cccs2)on1 (configuration not stated),,-6.97% (inactive)
Cc1c(C(=O)N(C)C)sc2c1c(=O)n(-c1ccc(F)cc1)c(=O)n2CC(=O)N(C)c1ccccc1,,7.18% (inactive)
CN(C)c1ccnc2sc(C(=O)c3ccccc3)c(N)c12,,12.2% (inactive)
O=S(=O)(NCC(c1ccco1)N1CCOCC1)c1cc(F)ccc1F (configuration not stated),,8.46% (inactive)
O=C(Nc1nnc([C@H]2C[C@H](O)[C@@H](CO)O2)s1)c1cccc(Cl)c1,,16.6% (inactive)
COC(=O)C[C@@H]1C=C[C@@H](NS(=O)(=O)c2cccc(OC)c2)[C@@H](CO)O1,,-3.47% (inactive)
CCCS(=O)(=O)NC(=O)C1(C)CCCN(C(=O)c2cccs2)C1 (configuration not stated),,1.76% (inactive)
O=C(COc1ccccc1Cl)N1N=C(c2cccs2)CC1c1ccco1 (configuration not stated),,-25.9% (inactive)
Cc1ccc(C)c(N2CCN(C(=O)CCCCn3c(=O)[nH]c4ccccc4c3=O)CC2)c1,6.51 µM (active),
CCOc1ccccc1NC(=O)C1CCCN(C(=O)Nc2ccccc2)C1 (configuration not stated),,-19.8% (inactive)
CCCCNC(=O)CCNC(=O)c1ccc(C(C)(C)C)cc1,14.6 µM (active),
Cn1ncc([N+](=O)[O-])c1C(=O)Nc1cc(Cl)ccc1Cl,,-28.7% (inactive)
Cn1c(CCN2CCCCCC2)nc2cc(NC(=O)Nc3ccccc3)ccc21,,-13% (inactive)
COc1ccc2c(c1)CCc1cn3ncc(C#N)c3nc1-2,1.3 µM (active),
O=C(NC(Nc1nc2ccc([N+](=O)[O-])cc2s1)(C(F)(F)F)C(F)(F)F)c1ccccc1,0.517 µM (active),
O=C(CNS(=O)(=O)c1cccs1)N1CCN(c2ccccc2Cl)CC1,,-4.89% (inactive)
O=C(NCCN1CCOCC1)c1ccc2c(c1)N(Cc1ccc(Cl)cc1)CCS2,,2.02% (inactive)

SMILES,Potency,"activity change, negative = cytotoxicity"
CC(C)c1ccc(-c2noc(C3CCCN(S(C)(=O)=O)C3)n2)cc1 (configuration not stated),18.4 µM (active),
CCOc1ccc(C2C(C(=O)NC)=C(C)Nc3nc4ccccc4n32)cc1OC (configuration not stated),,-6.45% (inactive)
O=C(Cc1ccccc1)N/N=C/c1ccc(Cl)cc1Cl,23.1 µM (active),
CCOC(=O)C1CCCN(C(=O)C2CCN(S(=O)(=O)c3ccc(Cl)c(C(F)(F)F)c3)CC2)C1 (configuration not stated),20.6 µM (active),
COc1ccc(CN2C[C@H]3CON(C)[C@H]3C[C@H]2c2ccc(-c3cccc(F)c3)cc2)cc1,,0.771% (inactive)
CC(NC(=O)c1ccc(N2CCNCC2)c([N+](=O)[O-])c1)C12CC3CC(CC(C3)C1)C2 (configuration not stated),,-12.3% (inactive)
N#CNC1=NCN(CCc2ccccc2)CN1,,4.58% (inactive)
O=C(CSc1ccccc1)Nc1cccc(S(=O)(=O)N2CCCCC2)c1,,3.31% (inactive)
COc1ccc(Cn2c(C)c(C)c(C#N)c2NC(=O)Nc2ccc(F)cc2)cc1,,18% (inactive)
O=C(COc1ccccc1F)NC1CC1,,-1.57% (inactive)
N#Cc1cccc(Nc2c3c(nc4ccccc24)CCCC3)c1,,0% (inactive)
CN(C)c1cccc(NC(=O)c2ccc(-c3ccc(F)c(F)c3)c3ccoc23)c1,,-1.95% (inactive)
CSc1ccc(S(=O)(=O)NCc2ccc(Cl)cc2)cc1,23.1 µM (active),
O=C(CN1CCN(S(=O)(=O)c2ccc3ccccc3c2)CC1)NC(=O)NC1CCCCC1,18.4 µM (active),
CC(=NNC(N)=O)C1CC2CCC1CC2 (configuration not stated),,-4.44% (inactive)
CCOC(=O)c1cc2cc(C)ccc2[nH]1,,0.803% (inactive)
N=c1c2c(-c3ccccc3)c(-c3ccccc3)oc2ncn1Cc1ccco1,16.4 µM (active),
Cc1ccccc1NC(=O)Cn1c(=O)n(CC2CCC(C(=O)NCCc3ccccc3)CC2)c(=O)c2ccccc21 (configuration not stated),,-5.31% (inactive)
COc1ccc(-c2nn(-c3ccccc3)cc2C(=O)Nc2nccs2)cc1OC,,-9.36% (inactive)
COc1ccc(S(=O)(=O)N[C@@H]2C=C[C@@H](CC(=O)N3CCc4ccccc4C3)O[C@@H]2CO)cc1,,-1.54% (inactive)
CC(C)(C)OC(=O)N(Cc1ccco1)S(=O)(=O)c1ccccc1Br,,-12.2% (inactive)
CCCCC12CN3CC(C)(CN(C1)C3c1ccc(O)c(OC)c1)C2=O (configuration not stated),,-1.76% (inactive)
